The supplement of paper PMC11732987, “Enantioselective OTUD7B fragment discovery through chemoproteomics screening and high-throughput optimisation” (Communications Chemistry, 2025)

Columns and labels:
Experiment in all cases: log2 ratio of Biotin-Ahx-Ub-VS probe labelling (fragment/DMSO); higher = less target engagement (more negative = stronger competition), active = hit call of the paper (q ≤ 0.05, log2 ratio ≤ -1)
Conditions in all cases: compound concentration: 200 uM; treatment time: 3 h
USP34 = USP34 (UniProt Q70CQ2)
Sequence of USP34 (Q70CQ2 whole entry, the tested form may be a part): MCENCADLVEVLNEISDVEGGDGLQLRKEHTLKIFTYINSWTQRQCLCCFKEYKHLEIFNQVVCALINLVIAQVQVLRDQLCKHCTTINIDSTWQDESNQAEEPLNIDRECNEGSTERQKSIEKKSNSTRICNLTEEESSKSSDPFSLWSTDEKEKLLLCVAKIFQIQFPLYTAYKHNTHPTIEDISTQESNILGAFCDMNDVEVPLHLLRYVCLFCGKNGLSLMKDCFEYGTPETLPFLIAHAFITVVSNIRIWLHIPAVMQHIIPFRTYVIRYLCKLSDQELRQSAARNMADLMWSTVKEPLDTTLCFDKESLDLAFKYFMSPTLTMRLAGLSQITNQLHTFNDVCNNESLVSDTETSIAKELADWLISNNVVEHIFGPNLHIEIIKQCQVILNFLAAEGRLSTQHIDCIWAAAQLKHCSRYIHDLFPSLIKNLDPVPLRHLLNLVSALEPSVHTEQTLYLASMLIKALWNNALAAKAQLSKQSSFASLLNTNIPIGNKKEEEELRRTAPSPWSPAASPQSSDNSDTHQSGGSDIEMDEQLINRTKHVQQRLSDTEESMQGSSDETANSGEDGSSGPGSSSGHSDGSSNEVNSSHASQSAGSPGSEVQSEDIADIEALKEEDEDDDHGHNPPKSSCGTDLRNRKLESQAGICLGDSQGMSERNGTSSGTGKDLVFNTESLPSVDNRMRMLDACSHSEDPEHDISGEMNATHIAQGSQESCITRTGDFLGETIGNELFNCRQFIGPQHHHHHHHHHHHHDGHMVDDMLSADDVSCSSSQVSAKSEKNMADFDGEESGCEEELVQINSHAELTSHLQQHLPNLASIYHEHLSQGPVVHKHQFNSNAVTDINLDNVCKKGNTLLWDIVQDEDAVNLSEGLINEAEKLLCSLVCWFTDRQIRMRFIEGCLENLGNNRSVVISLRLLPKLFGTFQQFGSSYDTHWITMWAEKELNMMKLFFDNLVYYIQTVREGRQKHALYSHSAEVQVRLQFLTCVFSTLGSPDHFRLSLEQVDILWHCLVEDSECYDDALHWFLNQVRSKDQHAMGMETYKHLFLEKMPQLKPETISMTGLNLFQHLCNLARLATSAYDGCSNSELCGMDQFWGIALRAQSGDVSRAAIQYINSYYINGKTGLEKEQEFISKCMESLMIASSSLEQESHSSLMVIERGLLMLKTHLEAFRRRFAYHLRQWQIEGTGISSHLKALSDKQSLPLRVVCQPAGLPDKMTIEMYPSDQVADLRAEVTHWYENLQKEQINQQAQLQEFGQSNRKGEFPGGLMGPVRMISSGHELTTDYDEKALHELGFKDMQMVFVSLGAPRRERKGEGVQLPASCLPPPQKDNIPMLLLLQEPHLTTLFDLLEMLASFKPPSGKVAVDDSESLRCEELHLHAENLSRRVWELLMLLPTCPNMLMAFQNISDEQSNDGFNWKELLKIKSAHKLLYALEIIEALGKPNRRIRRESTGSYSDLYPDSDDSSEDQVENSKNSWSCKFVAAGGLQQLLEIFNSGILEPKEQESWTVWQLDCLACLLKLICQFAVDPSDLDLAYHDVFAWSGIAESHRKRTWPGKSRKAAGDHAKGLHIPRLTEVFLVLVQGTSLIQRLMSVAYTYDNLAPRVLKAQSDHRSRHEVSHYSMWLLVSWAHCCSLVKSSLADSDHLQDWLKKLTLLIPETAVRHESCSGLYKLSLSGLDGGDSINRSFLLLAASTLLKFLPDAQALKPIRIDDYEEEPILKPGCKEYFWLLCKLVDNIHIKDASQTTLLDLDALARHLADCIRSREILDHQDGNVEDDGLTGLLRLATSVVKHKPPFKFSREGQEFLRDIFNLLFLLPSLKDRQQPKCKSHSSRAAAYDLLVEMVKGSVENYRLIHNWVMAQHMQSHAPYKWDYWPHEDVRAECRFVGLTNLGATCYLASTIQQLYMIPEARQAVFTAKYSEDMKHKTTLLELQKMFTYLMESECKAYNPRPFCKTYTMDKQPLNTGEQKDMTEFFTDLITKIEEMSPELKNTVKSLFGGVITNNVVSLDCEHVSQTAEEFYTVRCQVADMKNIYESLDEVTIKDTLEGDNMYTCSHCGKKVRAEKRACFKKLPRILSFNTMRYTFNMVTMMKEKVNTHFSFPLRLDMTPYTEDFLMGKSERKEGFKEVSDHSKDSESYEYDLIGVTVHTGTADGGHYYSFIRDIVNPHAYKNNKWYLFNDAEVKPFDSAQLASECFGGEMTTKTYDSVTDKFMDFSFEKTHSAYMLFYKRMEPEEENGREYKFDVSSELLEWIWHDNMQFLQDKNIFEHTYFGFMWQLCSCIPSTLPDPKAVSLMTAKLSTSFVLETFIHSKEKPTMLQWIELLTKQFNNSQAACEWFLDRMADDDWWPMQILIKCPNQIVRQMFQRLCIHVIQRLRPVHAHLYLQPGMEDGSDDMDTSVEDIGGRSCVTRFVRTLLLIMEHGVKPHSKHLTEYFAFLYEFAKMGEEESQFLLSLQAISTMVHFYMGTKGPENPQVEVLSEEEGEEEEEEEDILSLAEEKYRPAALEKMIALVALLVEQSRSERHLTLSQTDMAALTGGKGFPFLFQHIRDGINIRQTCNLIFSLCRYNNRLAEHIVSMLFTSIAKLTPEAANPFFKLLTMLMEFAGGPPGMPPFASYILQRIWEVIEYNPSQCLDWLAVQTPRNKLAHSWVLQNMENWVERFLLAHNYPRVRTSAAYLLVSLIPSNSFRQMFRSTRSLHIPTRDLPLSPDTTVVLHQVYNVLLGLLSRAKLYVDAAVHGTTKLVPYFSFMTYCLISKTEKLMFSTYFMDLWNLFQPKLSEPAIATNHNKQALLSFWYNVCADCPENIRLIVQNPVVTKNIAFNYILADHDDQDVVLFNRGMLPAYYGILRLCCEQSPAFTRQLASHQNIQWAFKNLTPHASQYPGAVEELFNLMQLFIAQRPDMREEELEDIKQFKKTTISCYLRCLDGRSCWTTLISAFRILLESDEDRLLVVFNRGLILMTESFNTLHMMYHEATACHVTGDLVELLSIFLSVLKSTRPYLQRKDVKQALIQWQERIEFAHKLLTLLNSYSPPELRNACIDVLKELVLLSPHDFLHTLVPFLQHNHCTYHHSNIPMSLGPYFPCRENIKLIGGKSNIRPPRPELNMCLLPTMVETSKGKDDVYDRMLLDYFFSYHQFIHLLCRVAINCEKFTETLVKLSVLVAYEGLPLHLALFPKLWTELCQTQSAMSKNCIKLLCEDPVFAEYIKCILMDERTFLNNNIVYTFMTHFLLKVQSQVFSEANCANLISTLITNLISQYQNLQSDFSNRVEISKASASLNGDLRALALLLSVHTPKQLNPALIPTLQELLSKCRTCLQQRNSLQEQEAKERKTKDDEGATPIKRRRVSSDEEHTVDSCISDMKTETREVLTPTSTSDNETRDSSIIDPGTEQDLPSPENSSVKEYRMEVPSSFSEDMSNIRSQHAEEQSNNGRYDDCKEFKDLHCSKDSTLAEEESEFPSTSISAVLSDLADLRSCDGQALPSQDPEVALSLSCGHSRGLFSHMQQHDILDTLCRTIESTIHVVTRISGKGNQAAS
Summary of the method: (§1)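 Triplicate samples of HEK293T lysate, 495 µg each, received fragment at 200 µM or vehicle for 3 h, followed by Biotin-Ahx-Ub-VS (0.5 µM final) for 1 h. After NeutrAvidin enrichment of labelled DUBs and LysC/trypsin digestion, peptides were run by diaPASEF LC-MS/MS. The values are average log2 fragment/vehicle ratios from global-median-normalised Spectronaut label-free quantities, tested by unpaired t-test on proteins having ≥2 unique peptides.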

USP36 = biological target: T1, USP36 (UniProt Q9P275)
T1 sequence (whole entry): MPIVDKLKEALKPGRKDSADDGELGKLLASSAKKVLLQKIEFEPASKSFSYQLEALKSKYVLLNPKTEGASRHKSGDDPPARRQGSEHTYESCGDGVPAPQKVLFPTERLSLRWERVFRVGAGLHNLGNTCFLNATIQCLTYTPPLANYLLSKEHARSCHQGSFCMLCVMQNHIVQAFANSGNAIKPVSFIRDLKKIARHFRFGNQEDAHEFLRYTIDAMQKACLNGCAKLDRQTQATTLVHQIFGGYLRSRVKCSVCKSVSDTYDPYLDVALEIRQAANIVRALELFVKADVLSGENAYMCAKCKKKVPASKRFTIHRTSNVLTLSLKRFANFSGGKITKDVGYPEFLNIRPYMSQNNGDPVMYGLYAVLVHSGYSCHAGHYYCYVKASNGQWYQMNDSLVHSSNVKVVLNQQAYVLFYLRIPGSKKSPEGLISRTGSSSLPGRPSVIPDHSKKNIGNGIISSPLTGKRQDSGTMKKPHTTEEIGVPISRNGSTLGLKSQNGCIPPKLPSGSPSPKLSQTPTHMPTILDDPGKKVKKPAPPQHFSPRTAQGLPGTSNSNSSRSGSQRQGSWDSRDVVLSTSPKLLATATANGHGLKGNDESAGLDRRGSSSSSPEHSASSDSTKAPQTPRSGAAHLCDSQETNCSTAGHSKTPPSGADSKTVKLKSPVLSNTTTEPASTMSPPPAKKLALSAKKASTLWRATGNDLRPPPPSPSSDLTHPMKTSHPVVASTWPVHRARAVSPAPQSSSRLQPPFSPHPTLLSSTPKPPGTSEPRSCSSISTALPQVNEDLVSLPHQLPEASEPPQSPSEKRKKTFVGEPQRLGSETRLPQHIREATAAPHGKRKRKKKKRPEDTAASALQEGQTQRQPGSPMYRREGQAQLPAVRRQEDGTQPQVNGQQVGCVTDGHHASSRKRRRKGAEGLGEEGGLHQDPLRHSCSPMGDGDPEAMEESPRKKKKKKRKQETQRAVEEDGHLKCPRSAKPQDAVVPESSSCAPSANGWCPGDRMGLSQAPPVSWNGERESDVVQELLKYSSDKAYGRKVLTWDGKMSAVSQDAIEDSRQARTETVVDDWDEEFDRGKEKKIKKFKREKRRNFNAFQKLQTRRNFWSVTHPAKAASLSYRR
Summary of the method: as §1

USP38 = biological target: T2, USP38 (UniProt Q8NB14)
T2 sequence (whole entry): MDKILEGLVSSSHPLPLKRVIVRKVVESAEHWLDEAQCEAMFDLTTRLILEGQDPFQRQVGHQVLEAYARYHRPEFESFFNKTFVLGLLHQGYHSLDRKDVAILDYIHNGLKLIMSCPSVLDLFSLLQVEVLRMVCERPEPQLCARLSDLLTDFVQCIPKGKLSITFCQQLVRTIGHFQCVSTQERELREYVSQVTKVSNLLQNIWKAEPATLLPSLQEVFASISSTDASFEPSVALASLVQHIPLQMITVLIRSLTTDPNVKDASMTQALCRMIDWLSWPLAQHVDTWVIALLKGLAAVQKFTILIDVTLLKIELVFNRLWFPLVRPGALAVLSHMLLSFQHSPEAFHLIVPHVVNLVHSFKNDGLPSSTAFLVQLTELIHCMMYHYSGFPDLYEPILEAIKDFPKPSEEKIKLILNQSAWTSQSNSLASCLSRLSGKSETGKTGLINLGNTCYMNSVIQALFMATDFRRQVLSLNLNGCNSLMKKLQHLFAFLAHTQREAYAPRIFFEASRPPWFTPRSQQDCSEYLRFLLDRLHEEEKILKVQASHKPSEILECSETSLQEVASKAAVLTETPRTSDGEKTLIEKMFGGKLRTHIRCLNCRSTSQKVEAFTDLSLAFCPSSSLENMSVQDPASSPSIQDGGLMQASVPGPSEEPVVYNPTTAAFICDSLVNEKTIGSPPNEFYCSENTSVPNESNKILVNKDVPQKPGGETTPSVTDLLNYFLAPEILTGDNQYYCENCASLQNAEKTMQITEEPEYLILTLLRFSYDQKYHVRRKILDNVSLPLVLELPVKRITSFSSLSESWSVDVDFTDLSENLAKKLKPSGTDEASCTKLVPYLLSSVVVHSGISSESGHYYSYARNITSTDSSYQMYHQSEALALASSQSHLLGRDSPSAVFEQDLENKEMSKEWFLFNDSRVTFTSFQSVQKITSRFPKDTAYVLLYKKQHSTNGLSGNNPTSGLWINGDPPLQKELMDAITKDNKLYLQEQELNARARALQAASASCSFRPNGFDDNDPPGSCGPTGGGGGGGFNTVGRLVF
Summary of the method: as §1

USP39 = biological target: T3, USP39 (UniProt Q53GS9)
T3 sequence (whole entry): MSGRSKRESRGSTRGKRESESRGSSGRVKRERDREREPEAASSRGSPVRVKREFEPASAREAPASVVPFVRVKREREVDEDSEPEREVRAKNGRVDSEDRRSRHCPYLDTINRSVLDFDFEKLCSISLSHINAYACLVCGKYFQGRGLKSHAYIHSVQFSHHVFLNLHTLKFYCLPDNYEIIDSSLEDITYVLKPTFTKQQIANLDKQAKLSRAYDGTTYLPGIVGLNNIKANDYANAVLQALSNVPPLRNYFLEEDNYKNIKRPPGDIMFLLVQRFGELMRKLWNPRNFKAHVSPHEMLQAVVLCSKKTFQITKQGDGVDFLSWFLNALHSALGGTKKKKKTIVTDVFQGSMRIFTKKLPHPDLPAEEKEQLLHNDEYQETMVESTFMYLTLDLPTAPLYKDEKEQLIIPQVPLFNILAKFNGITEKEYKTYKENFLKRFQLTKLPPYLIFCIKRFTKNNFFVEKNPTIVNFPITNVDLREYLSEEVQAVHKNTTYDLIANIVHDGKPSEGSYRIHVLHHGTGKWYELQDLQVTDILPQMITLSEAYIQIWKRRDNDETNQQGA
Summary of the method: as §1

USP4 = biological target: T4, USP4 (UniProt Q13107)
T4 sequence (whole entry): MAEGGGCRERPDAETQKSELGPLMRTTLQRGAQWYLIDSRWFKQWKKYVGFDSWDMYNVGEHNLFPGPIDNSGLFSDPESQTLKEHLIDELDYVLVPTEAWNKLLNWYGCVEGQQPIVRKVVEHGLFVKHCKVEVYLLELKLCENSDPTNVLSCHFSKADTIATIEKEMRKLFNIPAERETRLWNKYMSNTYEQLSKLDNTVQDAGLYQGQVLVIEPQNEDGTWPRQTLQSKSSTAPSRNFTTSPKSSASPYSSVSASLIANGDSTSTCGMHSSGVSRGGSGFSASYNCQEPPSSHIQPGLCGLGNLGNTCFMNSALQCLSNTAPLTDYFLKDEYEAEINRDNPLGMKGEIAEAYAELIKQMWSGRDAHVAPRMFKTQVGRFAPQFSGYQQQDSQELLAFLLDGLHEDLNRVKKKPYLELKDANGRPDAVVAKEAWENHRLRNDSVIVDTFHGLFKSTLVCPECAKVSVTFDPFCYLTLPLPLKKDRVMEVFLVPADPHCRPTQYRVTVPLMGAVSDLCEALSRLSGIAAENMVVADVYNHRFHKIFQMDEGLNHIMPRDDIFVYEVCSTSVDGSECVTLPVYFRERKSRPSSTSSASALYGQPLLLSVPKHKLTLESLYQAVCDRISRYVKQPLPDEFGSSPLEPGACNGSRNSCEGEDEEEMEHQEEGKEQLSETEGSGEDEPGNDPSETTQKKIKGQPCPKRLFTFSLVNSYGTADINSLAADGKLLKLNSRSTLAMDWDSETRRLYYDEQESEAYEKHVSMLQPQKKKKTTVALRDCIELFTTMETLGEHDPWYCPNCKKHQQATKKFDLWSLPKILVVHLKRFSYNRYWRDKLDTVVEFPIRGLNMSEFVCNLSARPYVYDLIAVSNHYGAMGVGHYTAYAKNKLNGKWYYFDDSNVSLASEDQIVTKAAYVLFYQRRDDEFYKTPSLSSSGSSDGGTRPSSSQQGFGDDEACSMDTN
Summary of the method: as §1

Measured: log2 ratio of Biotin-Ahx-Ub-VS probe labelling

O=C(CCl)NCC(=O)N1CCCC1
inactive: USP34 0.0366 | USP36 -0.0373 | USP38 0.115 | USP39 0.319 | USP4 -0.0182
